The values that follow come from PMC4336329 (PLoS ONE, 2015).

The campaign covered roughly 310,000 compounds. About 14,000 (4.5%) showed an effect of 50% or more. Effects have a minus sign here. The entries come from a sample that favours strong results as a whole.
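Further: peak tail current of the secondary pulse compared with the same well before compound.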

Chain of human ether-à-go-go-related gene (hERG) potassium channel (Q12809 whole entry, looked up): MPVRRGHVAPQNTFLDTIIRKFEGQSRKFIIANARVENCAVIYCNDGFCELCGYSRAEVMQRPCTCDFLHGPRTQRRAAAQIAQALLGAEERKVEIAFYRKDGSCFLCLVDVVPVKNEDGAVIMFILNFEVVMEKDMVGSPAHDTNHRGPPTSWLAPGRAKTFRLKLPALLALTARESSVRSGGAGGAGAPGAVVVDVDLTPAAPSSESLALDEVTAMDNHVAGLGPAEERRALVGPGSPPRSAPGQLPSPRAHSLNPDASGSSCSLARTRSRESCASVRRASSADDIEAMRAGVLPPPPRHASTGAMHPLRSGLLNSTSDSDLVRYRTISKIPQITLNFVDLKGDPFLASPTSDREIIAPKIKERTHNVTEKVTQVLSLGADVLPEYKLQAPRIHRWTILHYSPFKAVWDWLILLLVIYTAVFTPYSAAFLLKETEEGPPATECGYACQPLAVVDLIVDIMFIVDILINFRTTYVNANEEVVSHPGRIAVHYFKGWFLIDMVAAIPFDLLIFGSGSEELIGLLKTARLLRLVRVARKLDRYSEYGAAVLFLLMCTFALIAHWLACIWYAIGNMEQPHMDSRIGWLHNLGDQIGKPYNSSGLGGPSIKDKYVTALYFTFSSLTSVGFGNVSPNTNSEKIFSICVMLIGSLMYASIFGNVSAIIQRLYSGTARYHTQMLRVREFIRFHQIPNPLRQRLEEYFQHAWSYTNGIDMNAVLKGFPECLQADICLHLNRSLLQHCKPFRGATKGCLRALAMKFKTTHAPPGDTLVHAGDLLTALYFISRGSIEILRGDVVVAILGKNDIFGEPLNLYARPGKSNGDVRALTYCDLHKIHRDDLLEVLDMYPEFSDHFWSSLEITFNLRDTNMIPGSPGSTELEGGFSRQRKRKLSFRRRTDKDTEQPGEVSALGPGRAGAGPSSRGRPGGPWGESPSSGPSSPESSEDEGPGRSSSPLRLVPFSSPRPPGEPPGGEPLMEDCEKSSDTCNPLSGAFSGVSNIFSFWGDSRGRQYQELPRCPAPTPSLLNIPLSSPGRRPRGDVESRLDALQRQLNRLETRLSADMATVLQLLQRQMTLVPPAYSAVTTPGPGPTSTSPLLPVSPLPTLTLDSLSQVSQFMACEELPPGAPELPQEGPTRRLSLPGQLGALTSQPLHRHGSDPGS

This assay concerns the target human ether-à-go-go-related gene (hERG) potassium channel (human, UniProt Q12809). Kind of assay: primary screen, population patch clamp on CHO cells stably expressing hERG; higher = less effect of the substance.
With `Cc1sc2ncn(CC(=O)NCCCN3CC(C)CC(C)C3)c(=O)c2c1S(=O)(=O)N1CC(C)CC(C)C1` (stereo not drawn), the “hERG current change (%, negative = inhibition) at 10uM” value is given as -32.1%.
In the case of `Cc1ccc([N+](=O)[O-])c(OCCN2CCNCC2)c1.O=C(O)C(=O)O`, the “hERG current change (%, negative = inhibition) at 10uM” value is on record as -14.6%.
As for `CC(C)c1ccc(/C=C(\NC(=O)c2ccccc2)C(=O)NCCN2CCOCC2)cc1`, the “hERG current change (%, negative = inhibition) at 10uM” value is reported as -61%.
As to `CCOC(=O)C1(Cc2ccccc2)CCN(Cc2cn(CC(=O)OC)c3ccccc23)CC1`, the “hERG current change (%, negative = inhibition) at 10uM” value is -78.1%.
For `CC(C)Cc1nnc(NC(=O)CCC(=O)N2CC(C)CC(C)C2)s1` (stereo not drawn) the value was -50.8%; for `CCc1nc(NCCCn2ccnc2)c2oc3ccccc3c2n1.Cl`, -56.1%.
Take `CCN(CC)S(=O)(=O)c1cc(NC(=O)C2CCN(c3ncnc4sc(C)c(C)c34)CC2)ccc1Cl`: the “hERG current change (%, negative = inhibition) at 10uM” value turned out to be 23.3%.
In the case of `CCOC(=O)CC(=O)CSc1nc(-c2ccccc2)cc(-c2ccccc2)c1C#N`, the “hERG current change (%, negative = inhibition) at 10uM” value is reported as 10.1%.
For `Cc1ccc(-c2c[n+](Cc3ccc(Cl)c(Cl)c3)c3n2CCC3)cc1.[Cl-]`, the “hERG current change (%, negative = inhibition) at 10uM” value was -68.9%.
Take `CCN(CC)CCn1c2c(c(SCC(=O)Nc3ccc(F)c(F)c3)nc1=O)CCC2`: the “hERG current change (%, negative = inhibition) at 10uM” value was -70.5%.
In the case of `Cc1ccc(C)c(S(=O)(=O)N2CCN(C(=O)CCc3nc4ccccc4c(=O)[nH]3)CC2)c1` it was -47.1%; in that of `Cc1ccc(CCNC(=O)C2CCN(S(=O)(=O)c3ccc4c(c3)NC(=O)C(C)S4)CC2)cc1` (stereo not drawn), -2.94%; in that of `O=C(Nc1ccc(S(=O)(=O)N2CCOCC2)cc1)c1ccc([N+](=O)[O-])o1`, -28.8%.
In the case of `COc1cccc(C2C(C(=O)c3cc4ccccc4o3)=C(O)C(=O)N2c2cc(C)on2)c1` (stereo not drawn), the “hERG current change (%, negative = inhibition) at 10uM” value was determined as 7.91%.
For `Cc1nnc(SCC(=O)NC2CC2)n1CCc1ccccc1` the value was 13%.
As to `CC(C)CN(C(=O)COC(=O)c1ccc2c(c1)OCCO2)c1c(N)n(Cc2ccccc2)c(=O)[nH]c1=O`, the “hERG current change (%, negative = inhibition) at 10uM” value is on record as 5.66%.
Regarding `CC(=O)c1cccc(NC(=O)CCCN(C)S(=O)(=O)c2ccc(F)cc2)c1`, the “hERG current change (%, negative = inhibition) at 10uM” value is on record as -2.1%.
For the compound `CC1CCCC(N2CCN(C(=O)c3ccc([N+](=O)[O-])cc3)CC2)C1.O=C(O)C(=O)O` (stereo not drawn), the “hERG current change (%, negative = inhibition) at 10uM” value was -71.9%.
In the case of `N#CC(=C1SC=CS1)c1nc(-c2ccccc2)cs1` it was 9.47%; in that of `COc1ccccc1/C=N/NC(=O)c1ccc(Cn2nc([N+](=O)[O-])cc2C)cc1`, -12.7%.
In the case of `CCC1CCc2c(sc(NC(=O)C3c4ccccc4Oc4ccccc43)c2C(N)=O)C1` (stereo not drawn) it was 2.02%; in that of `CC(CNC(=O)CCc1nnc2ccc(N3CCC4(CC3)OCCO4)nn12)c1ccccc1` (stereo not drawn), -0.296%; in that of `O=C(OCC1CC(c2ccccc2)=NO1)c1ccc(Cl)cc1` (stereo not drawn), 18.6%.
With `O=C(CCc1ccccc1Cl)NC1CCCN(c2ccc(C(F)(F)F)cn2)C1` (stereo not drawn), the “hERG current change (%, negative = inhibition) at 10uM” value is 13.4%.
In the case of `O=C(CSc1ccc(-c2nc3ccccc3[nH]2)cn1)N1CCN(C(=O)c2ccco2)CC1` it was -68.4%.
Turning to `CCCc1ccc(Oc2cc(N3CCOCC3)nc(-c3ccccc3)n2)cc1`, the “hERG current change (%, negative = inhibition) at 10uM” value is reported as 21.5%.
For the compound `CCOC(=O)Cn1c(=N)n(CCOc2ccc(OC)cc2)c2ccccc21.Cl`, the “hERG current change (%, negative = inhibition) at 10uM” value is reported as -56.4%.
In the case of `O=C(COc1ccccc1)N1CCN(CCN2C(=O)c3cccc4cccc(c34)C2=O)CC1` it was -8.43%.
As for `Cc1cc(N2CCN(C/C=C/c3ccccc3)CC2)n2ncnc2n1`, the “hERG current change (%, negative = inhibition) at 10uM” value is on record as -71.5%.
In the case of `O=C(C[n+]1cc(-c2ccc(Cl)c(Cl)c2)n2c1CCC2)c1cccs1.[Br-]`, the “hERG current change (%, negative = inhibition) at 10uM” value is -3.09%.
Turning to `O=C(NCc1ccccn1)C(=O)NCC1OCCN1S(=O)(=O)c1ccc(F)cc1` (stereo not drawn), the “hERG current change (%, negative = inhibition) at 10uM” value was 11.7%.
`Cc1cccc(Nc2nc(NCc3ccco3)c3ccccc3n2)c1.Cl`: the “hERG current change (%, negative = inhibition) at 10uM” value was -12.2%.
In the case of `COc1ccc(S(=O)(=O)Nc2nc3ccccc3nc2NCC2CCCO2)cc1` (stereo not drawn) it was 5.29%; in that of `COc1cc(CN2CC=C(c3ccc(F)cc3)CC2)cc(OC)c1`, -57.3%.
For `COc1cc(/C=N\NC(=O)c2ccc(C)nc2)ccc1OC(=O)c1ccc2c(c1)OCO2`, the “hERG current change (%, negative = inhibition) at 10uM” value is -7.08%.
As to `O=C1NC(=O)N(c2ccccc2)C(=O)/C1=C/c1coc2ccc(O)cc2c1=O`, the “hERG current change (%, negative = inhibition) at 10uM” value was -6.18%.
On to `Cc1ccc(C(=O)NCCc2nnc3ccc(SCC(=O)Nc4ccccc4F)nn23)cc1`, for which the “hERG current change (%, negative = inhibition) at 10uM” value is listed as -12.7%.
Consider `O=C(NNC(=S)NC(=O)c1ccccc1)c1cccc([N+](=O)[O-])c1`, for which the “hERG current change (%, negative = inhibition) at 10uM” value was 22.8%.
`NC(=O)CSC1=Nc2ccccc2C2=NC(CCC(=O)NCc3ccc(F)cc3)C(=O)N12` (stereo not drawn): the “hERG current change (%, negative = inhibition) at 10uM” value is 15.1%.
Take `CCOC(=O)c1nn(-c2ccc(Cl)cc2)c(=O)c(C#N)c1C`: the “hERG current change (%, negative = inhibition) at 10uM” value stood at 5.94%.
Take `CCCc1cnc(N2CCN(C(=O)c3ccc(F)cc3)CC2)nc1`: the “hERG current change (%, negative = inhibition) at 10uM” value is -43.1%.
In the case of `Cc1c(C)c2ccc(OS(C)(=O)=O)cc2oc1=O` it was -58.4%; in that of `O=[N+]([O-])c1cccc(CN2CCN(c3ncccn3)CC2)c1`, -1.26%; in that of `Cc1ccc(NC(=O)C(OC(=O)c2ccc(NC(N)=O)cc2)c2ccccc2)cc1Cl` (stereo not drawn), -3.17%.
For the compound `CCOc1cc(/C=N/O)ccc1OS(=O)(=O)c1ccc(C)cc1`, the “hERG current change (%, negative = inhibition) at 10uM” value is recorded as -5.21%.
Regarding `CCC(C)(C)n1nnnc1C(c1cc2ccc(OC)cc2[nH]c1=O)N1CCc2ccccc2C1` (stereo not drawn), the “hERG current change (%, negative = inhibition) at 10uM” value is listed as -27.9%.
Regarding `C=CCn1c(SCC(=O)N2CCN(c3ccc(F)cc3)CC2)nnc1-c1ccco1`, the “hERG current change (%, negative = inhibition) at 10uM” value was -70.2%.
As to `Cc1ccc(S(=O)(=O)N2CCCCC2CCNC(=O)C(=O)NCCc2ccco2)cc1` (stereo not drawn), the “hERG current change (%, negative = inhibition) at 10uM” value worked out at -33.1%.
For `COC(=O)N1CCN(c2ccc(Cl)c(Cl)c2)CC1` the value was -1.86%; for `COc1cccc(-c2nc(CS(=O)(=O)CC(=O)NCCCN3CCN(C)CC3)c(C)o2)c1`, 3.5%.
For `Cc1c(C)n2c(SCC(=O)NCc3ccc4c(c3)OCO4)nnc2[nH]c1=O` the value was 7.88%.
In the case of `COCC(=O)OC/C(O)=C(\C#N)c1nc2ccccc2[nH]1` it was 11%; in that of `COc1ccc(C)cc1NC(=O)c1cc(S(=O)(=O)N2CCCCC2)ccc1N1CCOCC1`, -39.2%.
Turning to `CCCn1ncc(CN2CCC(n3nccc3NC(=O)CCc3ccccc3)CC2)c1C`, the “hERG current change (%, negative = inhibition) at 10uM” value was -26.2%.
Take `CCOC(=O)c1nc2nc(C)c(Cl)c(=O)n2[nH]1`: the “hERG current change (%, negative = inhibition) at 10uM” value is on record as 0.341%.
In the case of `CCC(=O)N1CCN(c2ccc(Cl)cc2NC(=O)Cc2ccccc2)CC1`, the “hERG current change (%, negative = inhibition) at 10uM” value amounted to -46.3%.
For `Cc1csc(Nc2ccccc2C(F)(F)F)n1`, the “hERG current change (%, negative = inhibition) at 10uM” value is on record as 6.46%.
Turning to `CN1CCN(c2ccc(NC(=O)c3ccc([N+](=O)[O-])o3)cc2Cl)CC1`, the “hERG current change (%, negative = inhibition) at 10uM” value was -57.3%.
Consider `OCCCNc1ncnc2oc(-c3ccccc3)c(-c3ccccc3)c12`, for which the “hERG current change (%, negative = inhibition) at 10uM” value is listed as -13.2%.
For the compound `COc1cccc2c1C(CO)N1C(C#N)C3CC(C(=O)O)C(C1C2)N3C` (stereo not drawn), the “hERG current change (%, negative = inhibition) at 10uM” value was 12.3%.
For `COCCN(C(=O)c1cc2c(s1)CCCCC2)c1c(N)n(CC(C)C)c(=O)[nH]c1=O` the value was 3.04%; for `O=C(CSc1ncn[nH]1)Nc1ccc(Cl)c(Cl)c1`, 0.453%; for `Cn1nc(-c2ccccc2)c(CSc2ccccc2Cl)c1Cl`, 6.46%.
In the case of `O=C1[C@@H]2[C@H](C(=O)N1Cc1cccnc1)[C@H]1C=C[C@@H]2C1` it was -3.89%.
Take `O=C(Nc1nnc(C2=COCCO2)o1)c1ccc(S(=O)(=O)N2CCCC2)cc1`: the “hERG current change (%, negative = inhibition) at 10uM” value is on record as 17.2%.
In the case of `CCOC(=O)C1(CCOc2ccccc2)CCN(Cc2cnc(SC)nc2)CC1`, the “hERG current change (%, negative = inhibition) at 10uM” value is reported as -72.2%.
Consider `COc1ccc(/C=N/NC(=O)c2cccc(NC(=O)c3ccccc3Cl)c2)cc1OC`, for which the “hERG current change (%, negative = inhibition) at 10uM” value is -3.89%.
As for `c1ccc(Cn2c(NCc3ccco3)nc3ccccc32)cc1`, the “hERG current change (%, negative = inhibition) at 10uM” value is on record as -51%.
As to `CCCS(=O)(=O)N1CCCC(C(=O)NCc2ccc(C)cc2)C1` (stereo not drawn), the “hERG current change (%, negative = inhibition) at 10uM” value is 4.91%.
On to `COc1ccc(COCC(O)CN(Cc2ccccc2)C(C)C)cc1OC` (stereo not drawn), for which the “hERG current change (%, negative = inhibition) at 10uM” value was 0.398%.
Consider `CCc1ccc2[nH]c(C)c(CN3CCCCCC3)c(=O)c2c1`, for which the “hERG current change (%, negative = inhibition) at 10uM” value is -46.9%.
As for `COc1ccccc1-c1nnc2sc(COc3ccc(Cl)cc3)nn12`, the “hERG current change (%, negative = inhibition) at 10uM” value is -37.8%.
As for `CCN(CC)c1ccc(/C=C/c2ccc3ccc(OC)cc3[n+]2CC)cc1.[I-]`, the “hERG current change (%, negative = inhibition) at 10uM” value was -82%.
For the compound `COc1ccc(S(=O)(=O)N2CCCCC2)cc1NC(=O)c1cc([N+](=O)[O-])ccc1N1CCOCC1`, the “hERG current change (%, negative = inhibition) at 10uM” value is -30.4%.
For `CCOC(=O)c1c(-c2ccc(C)o2)csc1NC(=O)COC(=O)c1cccs1`, the “hERG current change (%, negative = inhibition) at 10uM” value was -12%.
For `COc1ccc(C2=Nn3c(nnc3-c3ccncc3)SC2)cc1OC`, the “hERG current change (%, negative = inhibition) at 10uM” value was -70.8%.
Regarding `COCCNC(=O)CN1CCN(S(=O)(=O)c2ccc3c(c2)CCCC3)CC1`, the “hERG current change (%, negative = inhibition) at 10uM” value is recorded as -7.28%.
Turning to `O=C(c1ccc(Cn2cc(Br)cn2)cc1)N1CCN(c2ccccc2)CC1`, the “hERG current change (%, negative = inhibition) at 10uM” value is listed as -57.4%.
In the case of `Cc1ccc(S(=O)(=O)NC2=NCN(CCN3CCOCC3)CN2)cc1`, the “hERG current change (%, negative = inhibition) at 10uM” value is on record as 8.55%.
Regarding `OC1(c2cccc(C(F)(F)F)c2)CCN(CCN2CCCCC2)CC1`, the “hERG current change (%, negative = inhibition) at 10uM” value is given as -3.82%.
For the compound `O=C(COc1ccc(S(=O)(=O)N2CCOCC2)cc1)NCCc1ccccc1`, the “hERG current change (%, negative = inhibition) at 10uM” value was -13.4%.
On to `O=C(NCCN1CCOCC1)c1cc(-c2cccc(Cl)c2)on1`, for which the “hERG current change (%, negative = inhibition) at 10uM” value was determined as -4.73%.
For the compound `O=C(CN(C(=O)CCC(=O)Nc1nccs1)c1ccc(F)cc1)NCc1ccc(F)cc1`, the “hERG current change (%, negative = inhibition) at 10uM” value is given as 16.8%.
In the case of `CC1Cc2ccccc2N1C(=O)CSc1nnc2c(n1)[nH]c1ccc(F)cc12` (stereo not drawn), the “hERG current change (%, negative = inhibition) at 10uM” value is reported as 12.6%.
